Common to all, as to experiment: NCI-60 one-dose screen, 48 h (100 = growth as untreated, 0 = no growth, -100 = all killed)
What all share (conditions): 10 µM unless noted

Experiment [1] has as its system HCT-15 colon.
The test system of experiment [2] is HT29 colon.
Experiment [3] relates to SNB-75 CNS.
Experiment [4] concerns SNB-19 CNS.
Experiment [5] relates to U251 CNS.
For experiment [6], the system named is PC-3 prostate.
The subject of experiment [7] is SK-MEL-5 melanoma.
For experiment [8], the system named is UACC-62 melanoma.
Experiment [9] relates to LOX IMVI melanoma.
Experiment [10] relates to SK-MEL-28 melanoma.

This is part of a sample that, as a whole, favours compounds with a hit. Of some 83,000 tested, about 20% had one in any assay.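 Activity criterion: percent growth below 10, measured after cells in 96-well plates were exposed to a single compound concentration for 48 hours.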 Values without a mark were called inactive. The source made the active and inactive calls.

As to `C=C1C(=O)O[C@H]2[C@H]1CC/C(C(=O)NCCOCCOCC(=O)Nc1ccc(OC)c(C(N)=O)c1O)=C\CC[C@@]1(C)O[C@@H]21`, the growth is 101% in [1]; 88.1% in [2]; 83.1% in experiment [3]; 95.1% in experiment [4]; 89.8% in experiment [5]; 97% in [6]. Also, the growth in [7] is 102%; in experiment [8], 92.6%; in [9] it was 95.3%; in experiment [10], 84.7%.

Regarding `COc1cc(NS(=O)(=O)c2ccc(N)cc2)ncn1`, the growth in experiment [1] is 108%; in experiment [2], 120%; in [3] it was 104%; in experiment [4], 99.8%; in experiment [5], 102%; in [6] it was 99.8%. Moreover, the growth is 103% in experiment [7], 99.1% in experiment [8], 94.3% in [9] and 121% in experiment [10].

As to `Nc1nc(Cl)cc(NCCCCNc2cc(Cl)nc(N)n2)n1`, the growth in [1] was 114%; in experiment [2] it was 109%; in [3], 108%; in experiment [4] it was 101%; in experiment [5], 99.6%; in [6], 95.8%. The growth in [7] was 111%; in experiment [8] it was 101%; in [9], 96.9%; in [10] it was 118%.

`COc1ccc(-c2cc(-c3nnc(SC/C(=N\O)c4ccccc4)n3-c3ccccc3)c3ccccc3n2)cc1`: the growth in [1] was 107%; in [2], 99.5%; in [3], 100%; in experiment [4] it was 105%; in experiment [5], 101%; in experiment [6], 93.6%. For the same compound, the growth in experiment [7] is 108%; in experiment [8], 97.6%; in [9] it was 95.7%; in [10], 113%.

In the case of `COc1ccccc1S(=O)(=O)Nc1ccc2c3c(cc(-c4ccoc4)nc13)C(=O)N2C`, the growth in [1] was 66.6%; in [2], 43.8%; in experiment [3], 16.6%; in experiment [4] it was 75.9%; in experiment [5], 77.9%; in experiment [6], 66.9%. Also, the growth in [7] is 56.6%; in experiment [8], 38.3%; in experiment [9], 51.9%; in [10], 75.6%.

On to `O=C(NCCNc1nccc(-c2c(-c3cccc(O)c3)nc3sccn23)n1)c1cc(N2CCOCC2)cc(C(F)(F)F)c1`, for which the growth in experiment [1] is 92%; in [2], 49.2%; in [3], 83.2%; in experiment [4], 125%; in [5] it was 105%; in experiment [6], 78.2%. The growth is 58.4% in experiment [7], 8.5% (active) in experiment [8], 52.3% in experiment [9] and 44.4% in experiment [10].

On to `c1cncc(-c2nc3ccccc3[nH]2)c1`, for which the growth is 111% in experiment [1]; 102% in experiment [2]; 96.9% in experiment [3]; 111% in experiment [4]; 104% in experiment [5]; 89.7% in experiment [6]. For the same compound, the growth in experiment [7] is 90.8%; in experiment [8], 85.5%; in [9] it was 94.4%; in [10] it was 87%.

As to `O=C(Nc1ccc(-n2ccc3c(NC(=O)c4ccccc4)ncnc32)cc1)Nc1ccc(Cl)c(Cl)c1`, the growth is 0.689% (active) in experiment [1]; -58.2% (active) in experiment [2]; -5.84% (active) in [3]; 15.6% in experiment [4]; -58.6% (active) in experiment [5]; -52.3% (active) in [6]. In addition, the growth is 13.7% in [7], 48.5% in [8], 45.5% in [9] and 5.26% (active) in experiment [10].

As for `COc1ccc(/C=N/C2=NNC(C)(c3ccccc3O)N2C(Cc2c[nH]c3ccccc23)C(=O)O)cc1` (configuration not stated), the growth in experiment [1] is 39.7%; in experiment [2] it was 5.86% (active); in [3] it was 32.5%; in experiment [4], 27.8%; in experiment [5] it was 21%; in experiment [6] it was 23.8%. Further, the growth was -78.3% (active) in [7], 17.7% in experiment [8], 19.2% in [9] and 33.5% in experiment [10].

As for `Cc1c(C(C)(C)C)cc(C(C)(C)C)c2c1CN(C)CO2`, the growth was 108% in experiment [1]; 105% in experiment [2]; 102% in experiment [3]; 112% in experiment [4]; 109% in [5]; 110% in [6]. In addition, the growth in experiment [7] is 127%; in experiment [8], 114%; in experiment [9], 106%; in experiment [10], 102%.

For the compound `Cc1ccc2oc(=O)cc(C3C(C#N)=C(N)Oc4c3ccc3ccccc43)c2c1` (configuration not stated), the growth was 51.1% in [1]; 38.8% in [2]; 67.5% in [3]; 84.9% in experiment [4]; 82.8% in experiment [5]; 55.6% in [6]. In addition, the growth in [7] is 61.1%; in experiment [8], 61.4%; in experiment [9], 75.4%; in experiment [10] it was 86.2%.

For `COc1ccc(NC(=O)Nc2ccc(-c3ccc(OC)c(OC)c3)nc2C)cc1`, the growth in experiment [1] is 91.8%; in [2], 68.8%; in experiment [3] it was 47.5%; in [4] it was 71.5%; in [5], 22.1%; in experiment [6], 81.4%. Also, the figures for the growth in [7], in [9] and in experiment [10] were 23%, 88.8% and 86.8%, respectively.

Turning to `C=C1C(=O)O[C@H]2[C@H]1CC/C(COC(=O)c1cc(OC)c(OC)c(OC)c1)=C\CC[C@@]1(C)O[C@@H]21`, the growth in experiment [1] is -42.8% (active); in [2] it was -80.2% (active); in [3], 45.9%; in [4], 30.5%; in experiment [5], 9.17% (active); in experiment [6], 18.6%. Also, the growth was -23.8% (active) in experiment [7], -94.9% (active) in [9] and -36.5% (active) in experiment [10].

For `CCN(CC)CCN1C(=O)c2c(c3c4ccccc4[nH]c3c3[nH]c4ccccc4c23)C1=O`, the growth was 59.4% in [1]; 46.5% in experiment [2]; 80% in experiment [3]; 80.3% in experiment [4]; 87.9% in experiment [5]; 82.5% in experiment [6]. Further, the growth is 94.3% in [7], 82.3% in experiment [9] and 96.3% in experiment [10].

Values taken from PubChem BioAssay (NCI).
